Source: PubChem BioAssay (EPA / NIEHS)
Where “and” joins values, the source holds several entries; their conditions need not be identical. Equal entries are not always repeated. The source holds several records for some structures; these can differ, active in one and inactive in another. Calls of active or inactive are those of the source. The calls were made as follows: active = hit-call score of the fitted dose curve at least 0.9, where 1 is the maximum; inactive = score below 0.9.

Experiments:
[1] = read-out: Tissue plasminogen activator (tPA), PLAT (gene 5327); assay: BSK_BE3C_tPA: BioMAP Diversity Plus: BE3C Assay for Tissue plasminogen activator (tPA) Biomarker Activity (AID 2283041); conditions: primary human bronchial epithelial cells; actives raise or lower the signal
Method in brief: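 tPA measured by ELISA 24 h after dosing human primary bronchial epithelial cells (BE3C system). Changes in either direction were fitted against DMSO. Parallel cultures were stained with SRB to flag overt cytotoxicity.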

[2] = read-out: Interleukin-8 (IL8), CXCL8 (gene 3576); assay: BSK_CASM3C_IL8: BioMAP Diversity Plus: CASM3C Assay for Interleukin-8 (IL8) Biomarker Activity (AID 2283042); conditions: primary human coronary artery smooth muscle cells; actives raise or lower the signal;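 also: IL-8 protein level quantified by ELISA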
[3] = read-out: Human Leukocyte Antigen - DR isotype (HLADR), HLA-DRA (gene 3122); assay: BSK_CASM3C_HLADR: BioMAP Diversity Plus: CASM3C Assay for Human Leukocyte Antigen - DR isotype (HLADR) Biomarker Activity (AID 2283043); conditions: primary human coronary artery smooth muscle cells; actives raise or lower the signal;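 also: cell-surface HLA-DR protein level quantified by ELISA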
[4] = read-out: Macrophage colony-stimulating factor (MCSF), CSF1 (gene 1435); assay: BSK_CASM3C_MCSF: BioMAP Diversity Plus: CASM3C Assay for Macrophage colony-stimulating factor (MCSF) Biomarker Activity (AID 2283044); conditions: primary human coronary artery smooth muscle cells; actives raise or lower the signal;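 also: M-CSF protein amount quantified by ELISA after 24 h exposure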
[5] = read-out: Low-density lipoprotein receptor (LDLR), LDLR (gene 3949); assay: BSK_CASM3C_LDLR: BioMAP Diversity Plus: CASM3C Assay for Low-density lipoprotein receptor (LDLR) Biomarker Activity (AID 2283045); conditions: primary human coronary artery smooth muscle cells; actives raise or lower the signal;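 also: LDLR protein level on the cell surface quantified by ELISA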
[6] = read-out: Monocyte Chemoattractant Protein-1 (MCP1), CCL2 (gene 6347); assay: BSK_CASM3C_MCP1: BioMAP Diversity Plus: CASM3C Assay for Monocyte Chemoattractant Protein-1 (MCP1) Biomarker Activity (AID 2283046); conditions: primary human coronary artery smooth muscle cells; actives raise or lower the signal;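 also: MCP-1 level quantified by ELISA 24 h after dosing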
[7] = BSK_CASM3C_Proliferation: Cell Proliferation Assessment in the BioMAP Diversity Plus: CASM3C Assay (AID 2283047); conditions: primary human coronary artery smooth muscle cells;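 also: sulforhodamine B total protein stain as relative cell number at 560 nm; sub-confluent cells exposed 48 h before staining; fitted both ways against DMSO so gain or loss of cell number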
[8] = read-out: Monokine induced gamma interferon (MIG), CXCL9 (gene 4283); assay: BSK_CASM3C_MIG: BioMAP Diversity Plus: CASM3C Assay for Monokine induced gamma interferon (MIG) Biomarker Activity (AID 2283048); conditions: primary human coronary artery smooth muscle cells; actives raise or lower the signal;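 also: MIG protein level measured by ELISA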
[9] = read-out: serum amyloid A (SAA), SAA1 (gene 6288); assay: BSK_CASM3C_SAA: BioMAP Diversity Plus: CASM3C Assay for serum amyloid A (SAA) Biomarker Activity (AID 2283049); conditions: primary human coronary artery smooth muscle cells; actives raise or lower the signal;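 also: SAA protein level quantified by ELISA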
[10] = BSK_CASM3C_SRB: Viability Assessment in the BioMAP Diversity Plus: CASM3C Assay (AID 2283050); conditions: primary human coronary artery smooth muscle cells;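 also: total protein by SRB staining as cytotoxicity measure in parallel cultures; cells exposed to compound for 24 h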

Measured: AC50

O=S(=O)(O)CCC(F)(F)C(F)(F)C(F)(F)C(F)(F)C(F)(F)C(F)(F)C(F)(F)C(F)(F)F
inactive: all assays above

Cc1cc(O)c(C(C)(C)C)cc1C(C)(C)C
active: [1] 5.21 µM | [2] 8.77 µM | [3] 3.5 µM | [4] 4.59 µM | [5] 5.37 µM | [6] 5.83 µM | [7] 3.85 µM | [8] 12.5 µM | [9] 4.22 µM | [10] 4.99 µM

CCN(CC)c1ccc(N=Nc2ccccc2)cc1
active: [1] 27.7 µM | [3] 31.9 µM | [6] 4.07 µM | [7] 8.48 µM | [10] 20 µM
inactive: all other assays above

FC(F)(F)C(F)(F)C(F)(F)C(F)(F)C(F)(F)C(F)(F)CC[Si](Cl)(Cl)Cl
inactive: all assays above

CCN(CC)c1ccc(C=O)cc1
inactive: all assays above

O=C(Cl)C(F)(F)C(F)(F)C(F)(F)C(F)(F)C(F)(F)C(F)(F)F
inactive: all assays above

O=C(O)C(F)(F)OC(F)(F)C(F)(F)OC(F)(F)C(F)(F)OC(F)(F)F
inactive: all assays above

CCOC(=O)CC(=O)C(F)(F)C(F)(F)F
inactive: all assays above

O=C(O)CCC(F)(F)C(F)(F)C(F)(F)C(F)(F)C(F)(F)C(F)(F)C(F)(F)F
inactive: all assays above

CCN(CCO)S(=O)(=O)C(F)(F)C(F)(F)C(F)(F)C(F)(F)C(F)(F)C(F)(F)C(F)(F)C(F)(F)F
inactive: [1] | [2] | [3] | [4] | [6] | [9]
active: [3] 15.6 µM | [4] 35.3 µM | [5] 7.08 µM and 8.16 µM | [7] 15.5 µM and 16.5 µM | [8] 8.09 µM and 7.66 µM | [9] 7.99 µM | [10] 19.2 µM and 9.12 µM

O=C(Cl)C(F)(F)C(F)(F)C(F)(F)C(F)(F)C(F)(F)C(F)(F)C(F)(F)F
inactive: all assays above

CCN=C1C=CC(=C(c2ccc(N(CC)CC)cc2)c2ccc(N(CC)CC)cc2)c2ccccc21
active: [1] 1.54 µM and 976 nM | [3] 4.2 µM and 3.11 µM | [4] 5.89 µM and 2.3 µM | [6] 4.84 µM and 4.54 µM | [7] 1.09 µM and 1.31 µM | [8] 5.1 µM and 5.25 µM | [9] 371 nM and 1.07 µM | [10] 5.3 µM and 5.29 µM
inactive: [2] | [5]

O=S(=O)(OCC(F)(F)F)C(F)(F)C(F)(F)C(F)(F)C(F)(F)F
active: [8] 30 µM | [9] 0.653 µM
inactive: [1] | [2] | [3] | [4] | [5] | [6] | [7] | [8] | [9] | [10]

NCC(F)(F)C(F)(F)C(F)(F)C(F)(F)C(F)(F)C(F)(F)F
inactive: all assays above

FC(F)(F)C(F)(F)C(F)(F)C(F)(F)C(F)(F)C(F)(F)C(F)(F)CCI
inactive: all assays above

Cc1ccc(S(=O)(=O)C(I)I)cc1
active: [1] 5.4 µM | [2] 3.52 µM | [3] 2.61 µM | [4] 2.17 µM | [6] 2.78 µM | [7] 1.37 µM | [8] 5.05 µM | [9] 0.987 µM | [10] 3.42 µM
inactive: [5]

CCN(CC)c1ccc2c(c1)Oc1cc(N(CC)CC)ccc1C21OC(=O)c2ccccc21
inactive: all assays above

CO[Si](C)(CCC(F)(F)C(F)(F)C(F)(F)C(F)(F)C(F)(F)C(F)(F)F)OC
inactive: all assays above

O=C(c1ccccc1)c1ccc(O)cc1O
inactive: all assays above

CC(C)(C)c1cc(CCC(=O)NCCCCCCNC(=O)CCc2cc(C(C)(C)C)c(O)c(C(C)(C)C)c2)cc(C(C)(C)C)c1O
active: [6] 0.824 µM
inactive: all other assays above

NCC(F)(F)C(F)(F)C(F)(F)C(F)(F)C(F)(F)C(F)(F)C(F)(F)C(F)(F)F
inactive: all assays above

O=C1c2c(O)ccc(Nc3ccc(CCO)cc3)c2C(=O)c2c([N+](=O)[O-])ccc(O)c21
active: [2] 2.52 µM | [7] 14.5 µM | [10] 4.72 µM
inactive: all other assays above

CNS(=O)(=O)C(F)(F)C(F)(F)C(F)(F)C(F)(F)C(F)(F)C(F)(F)C(F)(F)C(F)(F)F
inactive: [2] | [3] | [4] | [5] | [6] | [7] | [8] | [9] | [10]
active: [1] 220 nM and 654 nM | [7] 35.4 µM

O=C(O)CCC(F)(F)C(F)(F)C(F)(F)F
inactive: all assays above

Cc1cnccn1
active: [7] 0.196 µM
inactive: all other assays above

OCC(F)(F)C(F)(F)C(F)(F)CO
inactive: all assays above

O=C(O)C(F)(F)C(F)(F)C(F)(F)C(F)(F)C(F)(F)C(F)(F)C(F)F
inactive: all assays above

NC(O)(C(F)(F)F)C(F)(F)F
active: [4] 43.4 µM
inactive: [1] | [2] | [3] | [4] | [5] | [6] | [7] | [8] | [9] | [10]

C=CC(=O)OCCC(F)(F)C(F)(F)C(F)(F)C(F)(F)F
active: [7] 15 µM | [8] 41.1 µM and 30 µM
inactive: [1] | [2] | [3] | [4] | [5] | [6] | [7] | [9] | [10]

C=CC(=O)OCC(F)(F)C(F)(F)C(F)(F)C(F)(F)C(F)(F)C(F)(F)C(F)(F)C(F)F
inactive: all assays above

CC1=CC2C3C=CC(C3)C2C1C (stereo not drawn)
inactive: all assays above

NC(=O)C(F)(F)C(F)(F)C(F)(F)C(F)(F)C(N)=O
inactive: all assays above

O=C(O)C(F)(F)C(F)(F)C(F)(F)C(=O)O
inactive: all assays above

Cc1cc(C)c(O)c(C(C)(C)C)c1
active: [1] 29.6 µM | [3] 25.5 µM | [4] 22.7 µM | [5] 20 µM | [6] 24.9 µM | [7] 25.3 µM | [8] 29.3 µM | [9] 20 µM | [10] 27.2 µM
inactive: [2]
